{
  "source": "the supplement of paper PMC8387472",
  "data": [
    {"compound": "O=C1Cc2c([nH]c3ccc(Br)cc23)-c2ccccc2N1 [Kenpaullone]", "experiment": "fraction of microhomology deletions among edited reads; higher = more MH deletions", "conditions": "mESC; 2uM; 72 h treatment, harvest day 5", "values": [
      {"target": "32.0 (DMSO control at this site: 1-bp insertion 0.03, MH deletion 0.85, edited 0.898) AGAAGTCCAGGATCAGGGGGACTGGGGTCGGGAGGGTGGGGCAGGAAGGAAGCCAGAATCA", "fraction of microhomology deletions among edited reads": 0.904},
      {"target": "26.0 (DMSO control at this site: 1-bp insertion 0.518, MH deletion 0.262, edited 0.026) AGGGCGCGCCCCACGCACTCTGCGGCAAGTCCCTCTGCGGCAAGTCCTCGGCCCGGAAGAC", "fraction of microhomology deletions among edited reads": 0.244},
      {"target": "34.0 (DMSO control at this site: 1-bp insertion 0.184, MH deletion 0.385, edited 0.103) ATTATAGGACCCTGAGGGAGCAGAGATGTGGGAATGGGGGCCGAGCCAATTGTGATGTAAG", "fraction of microhomology deletions among edited reads": 0.473},
      {"target": "18.0 (DMSO control at this site: 1-bp insertion 0.114, MH deletion 0.789, edited 0.094) GCGCAAGTGCATAAGTTTTTCTTAAGGCGTGCCTTTAAGGCGTGCCTTTGTCGGTCCTGGA", "fraction of microhomology deletions among edited reads": 0.759},
      {"target": "41.0 (DMSO control at this site: 1-bp insertion 0.022, MH deletion 0.754, edited 0.115) AAAGAGACAGCAGGTATGAATCCATCTTCCTGACCCTTGGGACCAGCCGGGGCAGTGAAGC", "fraction of microhomology deletions among edited reads": 0.672},
      {"target": "47.0 (DMSO control at this site: 1-bp insertion 0.095, MH deletion 0.585, edited 0.118) GAGTGGTCCCGAGCCAGGAACTGTGTGTGTTGCAGGGGGGCAGTAACTCCCCAACTCCCTC", "fraction of microhomology deletions among edited reads": 0.486},
      {"target": "35.0 (DMSO control at this site: 1-bp insertion 0.01, MH deletion 0.72, edited 0.098) CCACTTTTAGAGAGGGTGAAAATCATCAGTTATCATCAGGGCAACAAATTGCTTTCTCCTA", "fraction of microhomology deletions among edited reads": 0.683},
      {"target": "16.0 (DMSO control at this site: 1-bp insertion 0.172, MH deletion 0.29, edited 0.05) CGGACTGCACACATGGGTAGGATCGTGCACGCGAGGTAGGATCGTGCACGCGAAGTTATTC", "fraction of microhomology deletions among edited reads": 0.327},
      {"target": "19.0 (DMSO control at this site: 1-bp insertion 0.121, MH deletion 0.101, edited 0.057) TCTGCAGGGGTCGGAACCCGGGGGCTAGGGCTATCCCGGGGGCTAGGGCTATTAGCGAACC", "fraction of microhomology deletions among edited reads": 0.221},
      {"target": "22.0 (DMSO control at this site: 1-bp insertion 0.573, MH deletion 0.229, edited 0.045) CTGATGGTTGAAGGATTTAGCCGGGGTCCTAGACGCCGGGGTCCTAGACGAAAGGGCCACG", "fraction of microhomology deletions among edited reads": 0.116},
      {"target": "38.0 (DMSO control at this site: 1-bp insertion 0.063, MH deletion 0.487, edited 0.17) GGGCTGGGTGCTAAAATGAGGAGCTCCAAGAAGACTGAGGTGAACCTGGAGGCCCCTGAGC", "fraction of microhomology deletions among edited reads": 0.414},
      {"target": "5.0 (DMSO control at this site: 1-bp insertion 0.214, MH deletion 0.567, edited 0.105) CGCTGACCCGAGACCTACGCGAACCGAAATCGGCGACCGGTGCGCAAGCAGGGCTGGCGTC", "fraction of microhomology deletions among edited reads": 0.523},
      {"target": "1.0 (DMSO control at this site: 1-bp insertion 0.521, MH deletion 0.323, edited 0.141) GTGTCACAGTGCACGAGTGACGGGATAATGTGCTGACAGGTAATTGATAGGCTTCCAACTT", "fraction of microhomology deletions among edited reads": 0.197},
      {"target": "0.0 (DMSO control at this site: 1-bp insertion 0.463, MH deletion 0.339, edited 0.14) AGGATTACCGAGACCTACGCGAACCGAAATCGCTGTCCGGTGCGCAAGCAGGGCTGGCGTC", "fraction of microhomology deletions among edited reads": 0.22},
      {"target": "3.0 (DMSO control at this site: 1-bp insertion 0.109, MH deletion 0.149, edited 0.09) TGCTAGCGCCCCCACAAAGCGGACCAGCCAGCACTATAGGGAATAAGGCCAACTTGCACCC", "fraction of microhomology deletions among edited reads": 0.194},
      {"target": "7.0 (DMSO control at this site: 1-bp insertion 0.128, MH deletion 0.374, edited 0.098) TACTCAACCGAGACCTACGCGAACCGAAATCGTATGCCGGTGCGCAAGCAGGGCTGGCGTC", "fraction of microhomology deletions among edited reads": 0.436},
      {"target": "39.0 (DMSO control at this site: 1-bp insertion 0.328, MH deletion 0.371, edited 0.204) CTGCACAGTCACTTAGGATAGGAGAAGATGATGTATAGGGTTTAGTGGGAGATGTTGCAAG", "fraction of microhomology deletions among edited reads": 0.264}
    ]}
  ]
}
